The record followed here is PubChem BioAssay (NCI).

About 83,000 compounds went through this panel and 20% of them were active in at least one assay; those are over-represented in the sample as a whole.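 Assay: single dose, 48 h. Readout: percent growth (0 = no net growth; negative = cell death). Active: <10.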 Values without a mark were called inactive. The source made the active and inactive calls.

Among the test systems are HCT-15 colon; HT29 colon; SNB-75 CNS; SNB-19 CNS; U251 CNS; PC-3 prostate; UACC-62 melanoma; LOX IMVI melanoma; SK-MEL-28 melanoma; SK-MEL-2 melanoma; EKVX NSCLC; SN12C renal; UO-31 renal; TK-10 renal; ACHN renal; CAKI-1 renal; A498 renal; MOLT-4 leukemia; CCRF-CEM leukemia.
What all share (experiment): NCI-60 one-dose screen, 48 h (100 = growth as untreated, 0 = no growth, -100 = all killed)
What all share (details): 10 µM unless noted

With `CC(C)N(Cc1ccc(CN(C(=O)CCl)C(C)C)cc1)C(=O)CCl`, the growth is 0.15% (active) with HCT-15 colon; -49.7% (active) in the test on HT29 colon; -60.5% (active) with SNB-75 CNS; 63.2% in the test with SNB-19 CNS; -41% (active) with U251 CNS; 29.7% in the test on PC-3 prostate. Further, the growth with UACC-62 melanoma is 2.74% (active); in the test with LOX IMVI melanoma, -61.2% (active); in the test on SK-MEL-28 melanoma, 33.1%; with SK-MEL-2 melanoma, 44.9%; in the test with EKVX NSCLC, 82.6%; in the test on SN12C renal, 15.4%. Further, the growth is -83.6% (active) in the test with UO-31 renal; 70.5% in the test on TK-10 renal; 5.84% (active) in the test with ACHN renal; 33.6% in the test on CAKI-1 renal; 88.2% in the test with A498 renal; 8.54% (active) in the test on MOLT-4 leukemia.
In the case of `CCOC(=O)[C@H](CSSc1ncnc2cc[nH]c12)NC(=O)[C@@H](C)c1ccc2cc(OC)ccc2c1`, the growth was 19.6% with HCT-15 colon; 15.7% with HT29 colon; 50.1% in the test with SNB-75 CNS; 91.8% with SNB-19 CNS; 35.6% in the test on U251 CNS; 36.3% with PC-3 prostate. Further, the growth is 7.27% (active) in the test on UACC-62 melanoma; 10.3% in the test on LOX IMVI melanoma; 69.2% in the test on SK-MEL-28 melanoma; 23% in the test with SK-MEL-2 melanoma; 29.8% in the test on SN12C renal; 13.4% in the test on UO-31 renal. In addition, the growth was 13.8% with TK-10 renal; 24.9% in the test with ACHN renal; 16% in the test on CAKI-1 renal; 49.9% with A498 renal; 12.7% in the test with CCRF-CEM leukemia; 3.42% (active) in the test on MOLT-4 leukemia.
Consider `COc1ccc(/C=C/C(=O)OCC(=O)NNC(=O)c2ccccc2)cc1OC`, for which the growth in the test with HCT-15 colon was 108%; in the test with HT29 colon it was 105%; in the test with SNB-75 CNS, 78.2%; in the test with SNB-19 CNS it was 111%; in the test on U251 CNS, 97%; with PC-3 prostate it was 97.3%. The growth with UACC-62 melanoma is 98.4%; in the test on LOX IMVI melanoma, 87.1%; in the test on SK-MEL-28 melanoma, 125%; in the test on SK-MEL-2 melanoma, 68.6%; with EKVX NSCLC, 84.4%; in the test on SN12C renal it was 101%. Moreover, the growth in the test on UO-31 renal was 80.9%; in the test with TK-10 renal, 121%; in the test on ACHN renal it was 90.2%; with CAKI-1 renal, 83.5%; in the test with A498 renal, 93%; in the test on CCRF-CEM leukemia it was 93.8%. In addition, the growth in the test on MOLT-4 leukemia is 70.1%.
Regarding `O=C(CN1CCN(c2cc3c(cc2F)c(=O)c(C(=O)O)cn3C2CC2)CC1)Nc1ccc(C(=O)/C=C/c2ccc(Cl)cc2)cc1`, the growth is 111% with HCT-15 colon; 106% in the test on HT29 colon; 84.8% in the test with SNB-75 CNS; 92.9% with SNB-19 CNS; 99% with U251 CNS; 91.7% in the test with PC-3 prostate. Further, the growth with UACC-62 melanoma is 93.1%; with LOX IMVI melanoma, 78.9%; in the test on SK-MEL-28 melanoma, 96.5%; with SK-MEL-2 melanoma, 113%; in the test on SN12C renal it was 94.2%; in the test with UO-31 renal, 94.6%. Besides, the growth with TK-10 renal is 111%; in the test on ACHN renal it was 107%; in the test on CAKI-1 renal, 102%; with A498 renal, 102%; with CCRF-CEM leukemia it was 99.5%; with MOLT-4 leukemia, 110%.
For the compound `Cc1ccc(OCCn2c(C)nn(-c3ccc(Cl)cc3)c2=O)cc1`, the growth in the test on HCT-15 colon was 111%; in the test with HT29 colon, 119%; in the test with SNB-75 CNS, 82.6%; in the test with SNB-19 CNS it was 109%; in the test with U251 CNS, 101%; with PC-3 prostate, 92.4%. For the same compound, the growth is 103% in the test on UACC-62 melanoma; 96.3% with LOX IMVI melanoma; 101% in the test on SK-MEL-28 melanoma; 146% in the test with SK-MEL-2 melanoma; 105% in the test on SN12C renal; 83.9% in the test on UO-31 renal. The growth with TK-10 renal was 131%; with ACHN renal it was 103%; in the test with CAKI-1 renal, 93.7%; in the test on A498 renal, 117%; in the test on CCRF-CEM leukemia, 99.9%; with MOLT-4 leukemia, 111%.
For `COc1cc2c3c(c(=O)oc2cc1OS(=O)(=O)c1ccc(C(F)(F)F)cc1)CCCCC3`, the growth in the test on HCT-15 colon was 79.2%; with HT29 colon, 78.8%; in the test on SNB-75 CNS, 8.09% (active); in the test on SNB-19 CNS, 76.7%; with U251 CNS it was 82.1%; in the test on PC-3 prostate, 68.1%. The growth in the test with UACC-62 melanoma is 68.1%; with LOX IMVI melanoma it was 93.5%; in the test on SK-MEL-28 melanoma, 76.3%; with SK-MEL-2 melanoma, 90.5%; with SN12C renal, 89.7%; with UO-31 renal, 92.6%. Moreover, the growth in the test on TK-10 renal was 122%; in the test on ACHN renal it was 72.5%; in the test with A498 renal, 86.3%; in the test on CCRF-CEM leukemia, 90.2%; in the test on MOLT-4 leukemia it was 95.9%.
In the case of `COc1ccc(-c2nc3sccn3c2-c2ccnc(NCCCNS(=O)(=O)c3ccc(C)cc3)n2)cc1`, the growth in the test on HCT-15 colon is 16.8%; in the test with HT29 colon it was 18.4%; in the test with SNB-75 CNS, 77.4%; in the test with SNB-19 CNS, 71.7%; in the test on U251 CNS, 45.1%; in the test on PC-3 prostate, 31.5%. The growth was 10.9% in the test on UACC-62 melanoma; 11% in the test on LOX IMVI melanoma; 41.5% in the test on SK-MEL-28 melanoma; 25.9% in the test on SK-MEL-2 melanoma; 36.3% in the test on SN12C renal; 15.5% in the test on UO-31 renal. Moreover, the growth in the test with TK-10 renal is 66%; in the test with ACHN renal it was 22.4%; in the test with CAKI-1 renal it was 42.1%; in the test on CCRF-CEM leukemia, 18.9%; in the test with MOLT-4 leukemia, 24.6%.
In the case of `O=Nc1c(-c2c(O)[nH]c3ccc([N+](=O)[O-])cc23)[nH]c2ccc(O)cc12`, the growth in the test on HCT-15 colon was 10.3%; in the test on HT29 colon it was 69.2%; in the test with SNB-75 CNS it was -28.1% (active); in the test on SNB-19 CNS, 17.5%; in the test on U251 CNS, 0.602% (active); with PC-3 prostate, 2.12% (active). Also, the growth in the test on UACC-62 melanoma is -34.4% (active); in the test on LOX IMVI melanoma it was -32.4% (active); in the test on SK-MEL-28 melanoma, -11% (active); with SK-MEL-2 melanoma, -55% (active); with SN12C renal, 23.7%; in the test on UO-31 renal, -1.14% (active). The growth was 49.9% in the test with TK-10 renal; -25.8% (active) in the test on ACHN renal; -14.3% (active) in the test on CAKI-1 renal; -24.5% (active) with A498 renal; 2.17% (active) with MOLT-4 leukemia.
